Structures are written as SMILES. Inconclusive results are not listed. Calls of active or inactive are those of the source. The calls were made as follows: active = hit-call score of the fitted dose curve at least 0.9, where 1 is the maximum; inconclusive = response in the unintended direction; inactive = score below 0.9.

The nature of this assay: ATG_M_32_TRANS: Attagene TRANS-FACTORIAL HepG2 Assay for M32 Transcription Factor (Internal Marker) (AID 2282984). Conditions: HepG2 Attagene TRANS M32 internal marker reporter. How it is done: ATG_TRANS is a cell-based, multiplexed-readout assay that uses HepG2, a human liver cell line, with measurements taken at 24 hours after chemical dosing in a 24-well plate.ATG_M_32_TRANS is one of 30 assay component(s) measured or calculated from the ATG_TRANS assay. It is designed to make measurements of mRNA induction, a form of inducible reporter, as detected with fluorescence intensity signals by Reverse transcription polymerase chain reaction (RT-PCR) and Capillary electrophoresis technology.Data from the assay component ATG_M_32_TRANS was analyzed into 1 assay endpoint. This assay endpoint, ATG_M_32_TRANS, was analyzed in the positive analysis fitting direction relative to DMSO as the negative control and baseline of activity. Using a type of inducible reporter, measures of mRNA for gain-of-signal activity can be used to understand the background control at the transcription factor-level as they relate to the gene . Furthermore, this assay endpoint can be referred to as a secondary readout, because this assay has produced multiple assay endpoints where this one serves a background control function. To generalize the intended target to other relatable targets, this assay endpoint is annotated to the background measurement intended target family, where the subfamily is internal marker.
Human liver HepG2 cells are transiently transfected with multiple reporter transcription units (MRTUs) in 6-well plates using FuGene 6 reagent (Roche; 3 ml FuGene/1 mg DNA). The MRTU constructs are regulated by a cis-regulating element (promoter). […] A major difference between the CIS and TRANS system is that in CIS activities of endogenous TFs are measured, whereas the TRANS assay evaluates changes in activities of exogenous, chimeric NR-Gal4 proteins. […] At the end of 24 hour incubation, total RNA was isolated using TriZol reagent (Invitrogen). The isolated RNA is then reverse-transcribed using oligo(dT) primer and Mo-MLV reverse transcriptase (Invitrogen) with DNAse I (Ambion) treatment for 30 min. The one-tenth of the produced cDNA was amplified by PCR using Taq DNA polymerase (Invitrogen) and two reporter sequence-specific primers. The PCR products were fluorescently labeled by primer extension with 6-arboxyfluorescein (6-FAM) 5'-labeled reporter sequence-specific primer (2 min at 95 C, 20 s at 68 C and 10 min at 72 C) and these products were digested with 5U of HpaI (New England Biolabs) for 2h at 37 C. The fragments were purified using Qiaquick PCR columns (Qiagen), analyzed on an ABI 3130xL genetic analyzer (Applied Biosystems) with peak positions identified by using a set of X-rhodamine (ROX)-labeled MapMarker1000 molecular weight standards (BioVentures). The raw capillary electrophoresis data was processed using Attagraph software (Attagene).
Take `c1coc(CNc2ncnc3nc[nH]c23)c1`: the call was inactive.

As for `CC(O)CN` (stereo not given), the result was inactive.

On to `Cc1cc(O)c(C)c(C)c1O`, for which the compound was called inactive.

For `CCCCCCC(C)O` (stereo not given), the call was inactive.

For the compound `CCCCCCCOC(C)=O`, the result was inactive.

For `CC(CCO)CC(C)(C)C` (stereo not given), the compound was called inactive.

As to `O=C(C=Cc1ccccc1)OCCCc1ccccc1`, the outcome was inactive.

`CCC(C)(CCCC(C)C)OC(C)=O` (stereo not given): the call was inactive.

In the case of `CC(CO)c1ccccc1` (stereo not given), the outcome was inactive.

In the case of `OCCN1CCOCC1`, the compound was classed as inactive.

Consider `CC(C)Cc1ccccc1`, for which the compound was called inactive.

For the compound `CCCCOCC(C)OCC(C)O` (stereo not given), the call was inactive.

For `CC(C)N1C(=O)c2ccccc2C1=O`, the compound was classed as inactive.

Consider `CC(=O)c1ccc(O)cc1`, for which the call was inactive.

As to `C=CCOC(=O)/C=C\C(=O)OCC=C`, the call was inactive.

Take `COc1cc(OC)c2ccc(=O)oc2c1`: the compound was classed as inactive.

`CCc1cccc(O)c1`: the call was inactive.

Consider `CC(=O)CCc1ccc(O)cc1`, for which the result was inactive.

Turning to `CCCCCCCCCO`, the compound was called inactive.

Consider `CC1COC(=O)O1` (stereo not given), for which the outcome was inactive.

`CC(=O)C1C(=O)C=C(C)OC1=O` (stereo not given): the compound was classed as inactive.

Turning to `CCCCCCCC(=O)N(C)C`, the compound was classed as inactive.

As to `C=C(C)CCCC(C)CCO` (stereo not given), the compound was called inactive.

On to `CCCCC/C=C\C=C\C(=O)OCC`, for which the outcome was inactive.

For `COC(=O)c1cccc(C(=O)OC)c1`, the compound was classed as inactive.

Take `O=C(O)c1cccc(Cl)n1`: the call was inactive.

Regarding `CCC(CC)CO`, the result was inactive.

Turning to `CC/C=C\CCOC(C)OCC` (stereo not given), the result was inactive.

As for `CC(=O)Nc1cc(S(=O)(=O)O)cc2cc(S(=O)(=O)O)c(N=Nc3ccccc3)c(O)c12`, the result was inactive.

With `CC(C)CCOC(=O)CC(C)C`, the outcome was inactive.

In the case of `CC(C)(C)c1ccc(S)cc1`, the result was inactive.

With `CCCCC(CC)COCCO` (stereo not given), the compound was called inactive.

For the compound `CCCCCCCCCCCCOC(C)=O`, the compound was called inactive.

On to `CCCC1CCOC(C)S1` (stereo not given), for which the call was inactive.

Turning to `CC(O)CNCC(C)O` (stereo not given), the compound was classed as inactive.

As to `CCCOC(=O)CC`, the call was inactive.

In the case of `CCCCOCCOCCOCCO`, the compound was called inactive.

With `CC(C)OB(OC(C)C)OC(C)C`, the call was inactive.

Take `C=C(C)C(=O)OCCOCCOC(=O)C(=C)C`: the compound was classed as inactive.

Turning to `C#C[C@]1(O)CC[C@H]2[C@@H]3CCc4cc(O)ccc4[C@H]3CC[C@@]21C`, the compound was classed as inactive.

These data come from PubChem BioAssay (EPA / NIEHS).
